{"source": "PubChem BioAssay (NCATS)", "note": "Several values for one entry are separate records, joined by “and”; a condition that tells them apart may be missing. Identical values can stand only once. A number with no mark means an inactive call. Inconclusive results are not listed. Activity calls are given as the source filed them. Unless noted, calls come from the whole dose curve.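 Throughout, for activity, negative = inhibition: ME-180 cervical cancer cells given 40 pM IL-6 alongside compound; SIE-controlled beta-lactamase reporter measured as 460/530 nm FRET emission ratio; % is set by controls: 0 for no effect and ±100 for the full control effect.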", "data": [{"target": "Cytochrome P450 1A2 (Homo sapiens) (UniProt P05177)", "sequence (P05177 whole entry, looked up)": "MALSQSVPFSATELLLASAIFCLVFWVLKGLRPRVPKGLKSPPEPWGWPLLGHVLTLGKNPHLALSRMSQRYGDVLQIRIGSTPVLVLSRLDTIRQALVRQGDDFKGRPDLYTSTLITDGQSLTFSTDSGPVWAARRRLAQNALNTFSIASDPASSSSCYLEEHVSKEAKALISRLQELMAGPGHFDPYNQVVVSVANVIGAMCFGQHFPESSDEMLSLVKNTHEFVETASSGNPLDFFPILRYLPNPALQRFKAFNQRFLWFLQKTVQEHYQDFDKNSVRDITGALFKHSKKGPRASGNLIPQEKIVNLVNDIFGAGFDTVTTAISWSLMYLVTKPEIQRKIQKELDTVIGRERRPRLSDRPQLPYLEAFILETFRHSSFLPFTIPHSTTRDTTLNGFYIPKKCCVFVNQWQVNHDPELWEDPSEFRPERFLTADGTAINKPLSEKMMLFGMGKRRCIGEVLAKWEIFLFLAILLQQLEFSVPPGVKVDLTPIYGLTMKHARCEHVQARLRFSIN", "assay": "p450-cyp1a2 (AID 410); note: potency is the fitted concentration of half-maximal effect;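 for activity change, negative = inhibition: -100% = full effect of reference inhibitor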", "details": "recombinant CYP1A2, luciferin-ME demethylation, luminescence; series mostly up to 57 µM", "outline": "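20nM CYP1A2, 100uM Luciferin-ME (=Km), 100mM KPO4; cpd 10 min RT; +NADPH regen, 60 min RT; stop/detect 20 min; luminescence. Normalized to furafylline 57 uM = full inhibition.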", "values": [{"compound": "CO[C@]1(C2=NCCN2)COc2ccccc2O1", "Potency": "inactive"}, {"compound": "CCNCCCNCCCNCCCNCC", "Potency": "inactive"}, {"compound": "CCCCCCCCCCCC(=O)O[C@H](CC(=O)O)C[N+](C)(C)C", "Potency": "inactive"}, {"compound": "CCCN(CCC)C[C@@H]1CCCCN1CCNC(=O)N1c2ccccc2C(=O)Nc2cccnc21", "Potency": "25.1 µM (active)"}, {"compound": "Fc1ccc(C(c2ccc(F)cc2)N2CCN(C/C=C\\c3ccccc3)CC2)cc1", "Potency": "15.8 µM (active)"}, {"compound": "N#C/C(=C\\c1ccc(O)c(O)c1)C(N)=O", "Potency": "39.8 µM (active)"}, {"compound": "C[C@H](N)C(=O)O", "Potency": "inactive"}, {"compound": "CC(=O)Nc1ccc(OC[C@@H](O)CNC(C)C)cc1", "Potency": "inactive"}, {"compound": "N[C@@H](Cn1cc(I)c(=O)n(Cc2ccc(C(=O)O)cc2)c1=O)C(=O)O", "Potency": "31.6 µM (active)"}, {"compound": "COc1ccccc1N1CCN(C[C@@H](O)COc2cccc3ccccc23)CC1", "Potency": "20 µM (active) and 31.6 µM (active)"}, {"compound": "CS(=O)(=O)Nc1c(O)ccc2c1CCC[C@H]2C1=NCCN1", "Potency": "inactive"}, {"compound": "N[C@@H](C(=O)O)c1ccc(C(=O)O)cc1", "Potency": "inactive"}]}, {"test_system": "not listed separately", "assay": "NFAT Signaling Pathway (AID 444; active = well fitted curve in either direction with a large enough effect, not every such curve was filed as active;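 note: carbachol stimulus at about its EC50 of 1 µM final; % is set by controls: 0 for no effect and ±100 for the full control effect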)", "details": "Jurkat NFAT-bla M1, carbachol, beta-lactamase ratio, 5 h; at 17.2 µM (top of the series)", "outline": "(§1)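 Jurkat cells with NFAT-driven β-lactamase reporter and co-expressed M1 receptor, stimulated with carbachol (final 1 uM, ~EC50), compound titration, 5 h at 37 °C. CCF4 loaded 1 h at RT; 460/530 nm ratio gave %activity and AC50.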", "units": {"activity change, negative = inhibition": "%"}, "values": [{"compound": "CC(C)(C)NC[C@H](O)c1ccc(O)c(CO)c1", "activity change, negative = inhibition": -10.8}, {"compound": "CC(=O)Nc1ccc(OC[C@@H](O)CNC(C)C)cc1", "activity change, negative = inhibition": -18.7}, {"compound": "COc1ccccc1N1CCN(C[C@@H](O)COc2cccc3ccccc23)CC1", "activity change, negative = inhibition": -8.94}, {"compound": "CC(C)NC[C@@H](O)COc1cccc2[nH]ccc12", "activity change, negative = inhibition": 4}]}, {"test_system": "not listed separately", "assay": "NFAT Signaling Pathway (AID 444)", "details": "Jurkat NFAT-bla M1, carbachol, beta-lactamase ratio, 5 h; at 38 µM (top of the series)", "outline": "as §1", "values": [{"compound": "CO[C@]1(C2=NCCN2)COc2ccccc2O1", "activity change, negative = inhibition": "-11%"}, {"compound": "CC(C)(C)NC[C@H](O)c1ccc(O)c(CO)c1", "activity change, negative = inhibition": "0.545% and 8.74%"}, {"compound": "COc1ccccc1N1CCN(C[C@@H](O)COc2cccc3ccccc23)CC1", "activity change, negative = inhibition": "-1.67%"}, {"compound": "CC(C)NC[C@@H](O)COc1cccc2[nH]ccc12", "activity change, negative = inhibition": "1.65% and 1.97%"}, {"compound": "CC(=O)N[C@@H](C(=O)O)C(C)(C)SN=O", "activity change, negative = inhibition": "9.84%"}]}, {"test_system": "not listed separately", "assay": "Stat Signaling Pathway (AID 446; active = well fitted curve in either direction with a large enough effect, not every such curve was filed as active)", "details": "ME-180 SIE beta-lactamase reporter, IL-6 stimulated, 5 h; at 17.2 µM (top of the series)", "outline": "(§2)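 Compound effects on IL-6-induced STAT reporter activity were measured in ME-180 cells. After overnight culture, cells were co-treated with 40 pM IL-6 for 5 hrs before beta-lactamase substrate loading at room temperature.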", "units": {"activity, negative = inhibition": "%"}, "values": [{"compound": "CC(C)(C)NC[C@H](O)c1ccc(O)c(CO)c1", "activity, negative = inhibition": 16.1}, {"compound": "Cc1ccc(/C(=C/CN2CCCC2)c2ccccn2)cc1", "activity, negative = inhibition": 6.54}, {"compound": "Fc1ccc(C(c2ccc(F)cc2)N2CCN(C/C=C\\c3ccccc3)CC2)cc1", "activity, negative = inhibition": 10.1}, {"compound": "CC(=O)Nc1ccc(OC[C@@H](O)CNC(C)C)cc1", "activity, negative = inhibition": 9.62}, {"compound": "COc1ccccc1N1CCN(C[C@@H](O)COc2cccc3ccccc23)CC1", "activity, negative = inhibition": -4.93}, {"compound": "CC(C)NC[C@@H](O)COc1cccc2[nH]ccc12", "activity, negative = inhibition": 19}]}, {"test_system": "not listed separately", "assay": "Stat Signaling Pathway (AID 446)", "details": "ME-180 SIE beta-lactamase reporter, IL-6 stimulated, 5 h; at 38 µM (top of the series)", "outline": "as §2", "values": [{"compound": "CO[C@]1(C2=NCCN2)COc2ccccc2O1", "activity, negative = inhibition": "13.6%"}, {"compound": "CC(C)(C)NC[C@H](O)c1ccc(O)c(CO)c1", "activity, negative = inhibition": "-5.91% and -0.604%"}, {"compound": "Cc1ccc(/C(=C/CN2CCCC2)c2ccccn2)cc1", "activity, negative = inhibition": "-0.742%"}, {"compound": "Fc1ccc(C(c2ccc(F)cc2)N2CCN(C/C=C\\c3ccccc3)CC2)cc1", "activity, negative = inhibition": "-6.11%"}, {"compound": "CC(C)NC[C@@H](O)COc1cccc2[nH]ccc12", "activity, negative = inhibition": "12.1% and 12.9%"}, {"compound": "CC(=O)N[C@@H](C(=O)O)C(C)(C)SN=O", "activity, negative = inhibition": "2.94%"}]}, {"target": "Glucocorticoid receptor (Homo sapiens) (UniProt P04150)", "sequence (P04150 whole entry, looked up, the tested form may be a part)": "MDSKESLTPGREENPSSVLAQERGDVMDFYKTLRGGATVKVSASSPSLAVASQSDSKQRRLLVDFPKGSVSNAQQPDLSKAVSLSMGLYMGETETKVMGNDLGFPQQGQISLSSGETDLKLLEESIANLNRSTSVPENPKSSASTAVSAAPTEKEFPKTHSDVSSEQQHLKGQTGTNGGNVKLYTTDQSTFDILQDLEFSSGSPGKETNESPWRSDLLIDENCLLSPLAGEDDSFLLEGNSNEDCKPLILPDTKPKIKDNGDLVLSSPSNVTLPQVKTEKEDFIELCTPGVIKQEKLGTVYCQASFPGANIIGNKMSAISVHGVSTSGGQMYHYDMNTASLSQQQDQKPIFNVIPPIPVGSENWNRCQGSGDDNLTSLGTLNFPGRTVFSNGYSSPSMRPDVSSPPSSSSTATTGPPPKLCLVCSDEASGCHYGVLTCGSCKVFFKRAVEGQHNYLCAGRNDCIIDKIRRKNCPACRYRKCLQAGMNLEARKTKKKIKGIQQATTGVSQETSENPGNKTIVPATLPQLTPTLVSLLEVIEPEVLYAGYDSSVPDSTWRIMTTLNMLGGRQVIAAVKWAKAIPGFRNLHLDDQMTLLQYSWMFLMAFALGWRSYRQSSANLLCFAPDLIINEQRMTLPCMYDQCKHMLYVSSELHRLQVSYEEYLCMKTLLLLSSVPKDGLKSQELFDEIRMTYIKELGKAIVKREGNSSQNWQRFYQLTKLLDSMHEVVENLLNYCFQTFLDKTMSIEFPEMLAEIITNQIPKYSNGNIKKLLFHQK", "assay": "GR-GFP Redistribution (AID 450;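 active = compounds whose dose series gives a full or clear partial fitted curve of increased nuclear translocation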)", "details": "U2OS GR-GFP nuclear translocation, laser cytometry, 2 h", "values": [{"compound": "CO[C@]1(C2=NCCN2)COc2ccccc2O1", "Potency": "> 46 µM"}, {"compound": "CCNCCCNCCCNCCCNCC", "Potency": "> 46 µM"}, {"compound": "CCCCCCCCCCCC(=O)O[C@H](CC(=O)O)C[N+](C)(C)C", "Potency": "> 46 µM"}, {"compound": "CC(C)(C)NC[C@H](O)c1ccc(O)c(CO)c1", "Potency": "> 46 µM and > 20.6 µM"}, {"compound": "CCCN(CCC)C[C@@H]1CCCCN1CCNC(=O)N1c2ccccc2C(=O)Nc2cccnc21", "Potency": "> 46 µM"}, {"compound": "Fc1ccc(C(c2ccc(F)cc2)N2CCN(C/C=C\\c3ccccc3)CC2)cc1", "Potency": "> 46 µM and > 20.6 µM"}, {"compound": "N#C/C(=C\\c1ccc(O)c(O)c1)C(N)=O", "Potency": "> 46 µM"}, {"compound": "C[C@H](N)C(=O)O", "Potency": "> 46 µM"}, {"compound": "CC(=O)Nc1ccc(OC[C@@H](O)CNC(C)C)cc1", "Potency": "> 20.6 µM and > 46 µM"}, {"compound": "N[C@@H](Cn1cc(I)c(=O)n(Cc2ccc(C(=O)O)cc2)c1=O)C(=O)O", "Potency": "> 46 µM"}, {"compound": "COc1ccccc1N1CCN(C[C@@H](O)COc2cccc3ccccc23)CC1", "Potency": "> 46 µM and > 20.6 µM"}, {"compound": "CS(=O)(=O)Nc1c(O)ccc2c1CCC[C@H]2C1=NCCN1", "Potency": "> 46 µM"}, {"compound": "N[C@@H](C(=O)O)c1ccc(C(=O)O)cc1", "Potency": "> 46 µM"}, {"compound": "CC(C)NC[C@@H](O)COc1cccc2[nH]ccc12", "Potency": "> 46 µM and > 20.6 µM"}, {"compound": "CC(=O)N[C@@H](C(=O)O)C(C)(C)SN=O", "Potency": "> 46 µM"}]}, {"target": "Glucocorticoid receptor (Homo sapiens) (UniProt P04150)", "assay": "GR-EFC Redistribution (AID 451)", "details": "CHO-K1 GR-EFC translocation, beta-gal luminescence, 2 h", "outline": "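CHO-K1 cells expressing nuclear EA and GR-ED fragments of b-gal; compounds titrated up to 46 uM final, 2 h at 37 C. GR nuclear translocation read as complemented b-gal luminescence after 1 h RT detection.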", "values": [{"compound": "CO[C@]1(C2=NCCN2)COc2ccccc2O1", "Potency": "> 46 µM"}, {"compound": "CCNCCCNCCCNCCCNCC", "Potency": "> 46 µM"}, {"compound": "CCCCCCCCCCCC(=O)O[C@H](CC(=O)O)C[N+](C)(C)C", "Potency": "> 46 µM"}, {"compound": "c1ccc(CN2CCC3(CCc4ccccc43)CC2)cc1", "Potency": "> 46 µM"}, {"compound": "CC(C)(C)NC[C@H](O)c1ccc(O)c(CO)c1", "Potency": "> 46 µM and > 20.6 µM"}, {"compound": "Cc1c(C(=O)NN2CCOCC2)nn(-c2ccc(Cl)cc2Cl)c1-c1ccc(I)cc1", "Potency": "> 46 µM"}, {"compound": "CCCN(CCC)C[C@@H]1CCCCN1CCNC(=O)N1c2ccccc2C(=O)Nc2cccnc21", "Potency": "> 46 µM"}, {"compound": "Fc1ccc(C(c2ccc(F)cc2)N2CCN(C/C=C\\c3ccccc3)CC2)cc1", "Potency": "> 46 µM and > 20.6 µM"}, {"compound": "N#C/C(=C\\c1ccc(O)c(O)c1)C(N)=O", "Potency": "> 46 µM"}, {"compound": "C[C@H](N)C(=O)O", "Potency": "> 46 µM"}, {"compound": "CC(=O)Nc1ccc(OC[C@@H](O)CNC(C)C)cc1", "Potency": "> 20.6 µM and > 46 µM"}, {"compound": "CCOC(=O)C1=C(C)NC(c2ccccc2)=C(C(=O)OCc2ccc([N+](=O)[O-])cc2)[C@@H]1C#Cc1ccccc1", "Potency": "> 46 µM"}, {"compound": "N[C@@H](Cn1cc(I)c(=O)n(Cc2ccc(C(=O)O)cc2)c1=O)C(=O)O", "Potency": "> 46 µM"}, {"compound": "COc1ccccc1N1CCN(C[C@@H](O)COc2cccc3ccccc23)CC1", "Potency": "> 46 µM and > 20.6 µM"}, {"compound": "CS(=O)(=O)Nc1c(O)ccc2c1CCC[C@H]2C1=NCCN1", "Potency": "> 46 µM"}, {"compound": "N[C@@H](C(=O)O)c1ccc(C(=O)O)cc1", "Potency": "> 46 µM"}, {"compound": "CC(C)NC[C@@H](O)COc1cccc2[nH]ccc12", "Potency": "> 46 µM and > 20.6 µM"}, {"compound": "CC(=O)N[C@@H](C(=O)O)C(C)(C)SN=O", "Potency": "> 46 µM"}, {"compound": "Cc1c(-c2ccc(Cl)cc2)noc1C1CCN(CCc2ccccc2)CC1", "Potency": "> 46 µM"}]}]}
